High-throughput results deposited in PubChem by National Center for Advancing Translational Sciences (NCATS).
This is a sample that favours compounds with a hit; in the whole collection about 9.2% have one here.
FLuc counter: qHTS profiling assay for firefly luciferase inhibitor/activator using purifed enzyme and Km concentrations of substrates (counterscreen for miR-21 project) | Luciferin 4-monooxygenase (Photinus pyralis), P08659 | purified FLuc, Km substrates, luminescence inhibition | Potency, µM (top dose mostly 57.5 µM), without a hit: at the highest dose activity change, negative = inhibition, most hits filed as inhibitors | 6.9% of 360,000 active;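 note: plate controls were vehicle for no effect and reference inhibitor for full effect; nearly all actives have a fitted effect of over 55% in size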
Target sequence (P08659 whole entry, looked up): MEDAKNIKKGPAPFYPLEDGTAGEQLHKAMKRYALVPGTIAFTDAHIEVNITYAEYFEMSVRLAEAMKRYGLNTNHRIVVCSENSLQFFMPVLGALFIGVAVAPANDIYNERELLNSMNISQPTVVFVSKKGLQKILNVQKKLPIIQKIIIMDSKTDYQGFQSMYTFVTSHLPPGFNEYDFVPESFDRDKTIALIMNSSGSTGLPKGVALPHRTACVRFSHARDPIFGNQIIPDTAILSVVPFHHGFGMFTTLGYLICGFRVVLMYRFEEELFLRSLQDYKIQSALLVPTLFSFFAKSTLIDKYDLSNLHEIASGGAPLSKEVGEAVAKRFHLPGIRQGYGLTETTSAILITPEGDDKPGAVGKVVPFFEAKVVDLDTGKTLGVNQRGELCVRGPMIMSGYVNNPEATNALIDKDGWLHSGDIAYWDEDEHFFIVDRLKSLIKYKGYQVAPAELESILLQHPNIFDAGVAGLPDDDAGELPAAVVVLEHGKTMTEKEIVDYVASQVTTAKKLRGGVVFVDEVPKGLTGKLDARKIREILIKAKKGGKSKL
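Purified P. pyralis luciferase, 10 nM final, with Km-level 10 uM D-luciferin and 10 uM ATP in 50 mM Tris acetate pH 7.5, 10 mM Mg acetate, 0.01% Tween-20, 0.05% BSA; 6-point qHTS titration about 60 µM downward; luminescence read.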
ELG1 DNA repair: qHTS screen for small molecules that inhibit ELG1-dependent DNA repair in human embryonic kidney (HEK293T) cells expressing luciferase-tagged ELG1; AID 504467, 2011; Potency, µM (titrated, usually from 46.1 µM), inactives show at the top dose activity change, negative = inhibition, actives largely listed as inhibitors; 2.3% of 330,000 active; HEK293T ELG1-luciferase reporter, luminescence, 16 h; DNA damage induced by 5-fluorouridine; note: % is set by controls: 0 for no effect and ±100 for the full control effect; nearly all actives have a fitted effect of over 55% in size
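Luminescence from the luciferase reporter, measured 30 min after ONE-Glo reagent at room temperature, was the read-out. Beforehand, 2,000 cells per well were exposed for 16 hr at 37 °C to 5-fluorouridine together with compound or vehicle.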
NPC1 prom act: qHTS Assay for NPC1 Promoter Activators | Huh7 NPC1 promoter luciferase reporter, 24 h | Potency, µM (top dose mostly 9.22 µM), for inactives: top-dose activation, hits mostly activators | 2.4% of 320,000 active | AID 485313, 2010; note: % of control where 0% means no effect; nearly all actives have a fitted effect of over 60% in size
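Cells: Huh7 expressing luciferase under the NPC1 promoter, 1500/well. Seeded 2 h, compound added, incubated 24 h at 37 °C. Luciferase reagent, 10 min ambient, then luminescence.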
SMN2 splice enh: qHTS Assay for Enhancers of SMN2 Splice Variant Expression; Potency, µM (top dose mostly 46.1 µM), inactives show at the top dose activity change, positive = activation, usual class: activators; 2.8% of 210,000 active; HEK293 SMN2-luciferase splicing reporter, luminescence, 30-36 h; note: % of control where 0% means no effect; nearly all actives have a fitted effect of over 55% in size
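HEK293 cells carry an SMN2 […]–luciferase reporter in which exon 7 inclusion puts luciferase in frame. Cells were plated 10-12 h before compound addition, then incubated 30-36 h at 37C. ONE-Glo luminescence was read; sodium butyrate at 4.5 mM final served as control.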
ELG1 genotox: qHTS screen for small molecules that induce genotoxicity in human embryonic kidney (HEK293T) cells expressing luciferase-tagged ELG1; HEK293T ELG1-luciferase reporter, luminescence, 16 h; Potency, µM (doses to about 46 µM), for the others: top-dose activity change, positive = activation, hits mostly activators; 1.3% of 330,000 active; AID 504466, 2011; note: % of control where 0% means no effect; nearly all actives have a fitted effect of over 60% in size
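Genotoxicity was scored as increased ELG1-luciferase reporter signal, measured by ONE-Glo luminescence (30 min, room temperature). Compound or vehicle exposure of the HEK293T reporter cells lasted 16 hr at 37°C.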
Rab9 prom act: qHTS Assay for Rab9 Promoter Activators | Huh7 Rab9 promoter-luciferase reporter, luminescence, 24 h | Potency, µM (highest dose often 9.22 µM), inactives show top-dose activation, negative = inhibition, hits mostly activators | 2.8% of 320,000 active; note: % of control where 0% means no effect; nearly all actives have a fitted effect of over 60% in size
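Measured in stably transfected Huh7 cells bearing a Rab9 promoter–luciferase construct: 24 h compound treatment at 37 °C, followed by luminescence detection.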
Active calls of the source: *; ? = inconclusive; . = no result given; [ ] = dose if it differs, or a comment. Calls come from the whole dose curve; as a rule, active = well fitted curve in the direction sought with a large enough effect; inconclusive = small, poorly fitted or top-dose-only effect, or another doubt; inactive = no such curve, though single readings can be large; an effect the other way counts as inactive or inconclusive. Potency is the fitted concentration of half-maximal effect.

SMILES	FLuc counter	ELG1 DNA repair	NPC1 prom act	SMN2 splice enh	ELG1 genotox	Rab9 prom act
Cc1ccc(-c2cc(-c3n[nH]c(=S)o3)c3ccccc3n2)cc1	19µM*	-28%	-8%	-63%	-10%	-8%
CN(C)c1ccc(/C=C2\SC(N3CCCCC3)=NC2=O)cc1	0.54µM*	?	?	.	?	20%
O=C(CCC(=O)Nc1ccc(F)cc1)N/N=C/c1ccc(F)cc1	-1%	1%	-2%	.	3%	0%
CCCn1nnc(NC(=O)c2ccc(OCC)c(Cl)c2)n1	6%[2.3 µM]	29%	3%	3%	10%	23%
COc1ccccc1C(=O)NCCC(=O)Nc1nc2ccccc2[nH]1	-14%	?	2%	.	23µM*	-2%
CCN(Cc1ccccc1)C(=O)Cn1c(=O)n(-c2ccccc2)c(=O)c2c1c1cc(C)ccc1n2C	-2%	.	.	.	.	.
CC1(C)CC(=O)C(C(C2=C(O)CC(C)(C)CC2=O)c2cccs2)C(=O)C1 (stereo not drawn)	17µM*	14%	-4%	.	3%	-1%
Cc1ccoc1C(=O)N1CCCC(CCC(=O)N2CCN(c3ccccn3)CC2)C1 (stereo not drawn)	-1%	21µM*	-7%	.	-8%	-10%
Cc1cc(C)n2c(Nc3ccc(C(C)C)cc3)c(-c3ccsc3)nc2n1	11µM*	.	.	1%	.	.
Cc1cc(/C=C(\C#N)c2nc3ccccc3[nH]2)c(C)n1C	0.95µM*	?	3.5µM*	11µM*	?	2.2µM*
Cc1ccc(C)n1-c1cc([N+](=O)[O-])ccc1-n1ccnc1	-2%	11%	3%	.	12%	-4%
CCc1cccc2c(C(=O)COC(=O)c3nccnc3N)c[nH]c12	15µM*	?	25%	.	?	?
CCCCN(C)CCCNC(=O)C1CCN(c2nc3ccc(CC)cc3s2)CC1	15µM*	.	.	-8%	.	.
CN1C(=O)CSc2ccc(NC(=O)Nc3ccccn3)cc21	3µM*	?	?	?	4%	2.8µM*
COc1ccc(Nc2nc(C(=O)N3CCc4ccccc4C3)cs2)cc1	-7%	11%	5%	.	0%	-3%
O=C(c1csnn1)N1CCC[C@@]2(CCN(C(c3ccccc3)c3ccccc3)C2)C1	.	.	.	-9%	.	.
O=c1n(-c2ccc(Br)cc2)cnn1-c1ncccc1[N+](=O)[O-]	17µM*	?	?	13µM*	?	2µM*
O=C(COc1ccccc1O)Nc1ccccc1Cl	21µM*	?	4µM*	3%	?	?
CC(/C=N/NC(=O)c1cccc(F)c1)=C\c1ccccc1	2.4µM*	?	0.5µM*	.	?	0.4µM*
Cc1cnc(NC(=O)CSc2ccc(Cl)cc2)s1	?	-10%	-3%	-11%	-2%	-2%
Cc1cccc(C(=O)N[C@H](C(=O)NCCc2ccc(S(N)(=O)=O)cc2)C(C)C)c1	3%	-3%	-3%	.	2%	-1%
COc1cc(/C=N/N=C2/NC(=O)C(Cc3ccc(F)cc3)S2)ccc1O (stereo not drawn)	2.7µM*	?	17%	31%	?	25%
CCOC(=O)CNC(=O)c1ccc(OCC(F)(F)F)cc1	?	?	?	13µM*	11%	2µM*
O=[N+]([O-])c1ccc(Cc2cncc(O)c2)cc1	-1%	-9%	-3%	.	-1%	-4%
COc1cc(/C=C/c2nc3ccccc3c(=O)[nH]2)ccc1OC(F)F	?	?	5µM*	.	27%	?
SMILES	FLuc counter	ELG1 DNA repair	NPC1 prom act	SMN2 splice enh	ELG1 genotox	Rab9 prom act
COc1cc2c(cc1OC)[C@@H]1CC(=O)[C@@H](CC(C)C)CN1CC2	.	.	.	-12%	.	.
CCCCn1c(N)c(N(CC(C)C)C(=O)CSc2n[nH]c(-c3ccc(C)cc3)n2)c(=O)[nH]c1=O	11µM*	?	1%	.	4%	0%
CCN(CC)c1ccc(/C=N/NC(=O)Cc2cccs2)c(O)c1	?	19%	-30%	-93%	?	-39%
Cc1cc(Br)cc(C)c1OCC(=O)NNC(=O)c1cccs1	5%	-5%	-3%	.	0%	-2%
Cc1nn(CC(=O)NCC(C)c2ccccc2)c(=O)c2cc(-c3ccccc3)nn12 (stereo not drawn)	-1%	0%	-3%	.	-1%	2%
CCOc1ccccc1N1CCN(c2nc3ccccc3nc2C(C#N)C(=O)OC(C)C)CC1 (stereo not drawn)	0%	-1%	-5%	-5%	6%	1%
CC(C)(C)NC(=O)NC(=O)COc1ccc(Br)cc1Br	0.67µM*	?	1.3µM*	6.3µM*	2.1µM*	0.63µM*
Fc1ccccc1NC(=S)N1CCC(c2ccccc2)C1 (stereo not drawn)	?	?	?	79%	?	?
O=c1oc(CCO)cc2ccc(-c3ccc4[nH]ccc4c3)cc12	2.7µM*	?	?	.	15µM*	0%
Cn1cc(S(=O)(=O)c2ccccc2)c(=O)c2cc(F)c(N3CCCCCC3)cc21	0%	.	.	.	.	.
CCN(CC(=O)Nc1ccc(OC)cc1)C(=O)c1ccc(N2C(=O)CCC2=O)cc1	6%	0%	-4%	.	2%	-8%
C=C1CSc2nc(=O)c3c4c(sc3n21)CCC4	2%	21µM*	2%	-3%	-7%	0%
O=C(Nc1ccccc1C(=O)OCc1cc(=O)n2nc(C3CC3)sc2n1)c1cccc(Cl)c1	1%	.	.	.	.	.
COc1ccccc1N/C=C/c1onc(C)c1[N+](=O)[O-]	0.3µM*	?	1µM*	1.1µM*	?	0.4µM*
COc1ccccc1N1CCN(C(=O)c2cc3c(=O)n(C)c4ccccc4c3s2)CC1	-17%	.	.	-13%	.	.
COc1ccc(/C=N/Nc2nc3ccccc3o2)cc1O	0.95µM*	?	?	?	0.92µM*	?
Cc1ccc(C(C)C)c(OC/C(O)=C(\C#N)c2nc3ccccc3[nH]2)c1	4%	16µM*	-1%	.	-10%	14%
O=C(NC(C(=O)N/N=C/c1c2ccccc2cc2ccccc12)c1n[nH]c(=O)c2ccccc12)c1ccccc1 (stereo not drawn)	1%	-23%	0%	.	-3%	8%
COc1cc(-c2nnn(CC(=O)NC3CCS(=O)(=O)C3)n2)ccc1OCc1ccccc1 (stereo not drawn)	12µM*	?	?	?	?	18%
COc1ccccc1-c1cc(C(=O)NCc2cccs2)no1	19µM*	?	13%	-3%	6%	-5%
